{"source": "PubChem BioAssay AID2358", "about": "(The Scripps Research Institute Molecular Screening Center, 2010)", "note": "Out of some 1,900 compounds screened, about 1,000 (53%) were called active.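 The calls were made as follows: active = mean PP1 inhibition above a set limit taken from the earlier primary screen (cut at about 15% in these data); inactive = the rest.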 The set was probably picked from earlier hits. These entries were drawn from the full list."}
{"biological_target": "Serine/threonine-protein phosphatase PP1-alpha catalytic subunit (Homo sapiens) (UniProt P62136)", "sequence (P62136 whole entry, looked up)": "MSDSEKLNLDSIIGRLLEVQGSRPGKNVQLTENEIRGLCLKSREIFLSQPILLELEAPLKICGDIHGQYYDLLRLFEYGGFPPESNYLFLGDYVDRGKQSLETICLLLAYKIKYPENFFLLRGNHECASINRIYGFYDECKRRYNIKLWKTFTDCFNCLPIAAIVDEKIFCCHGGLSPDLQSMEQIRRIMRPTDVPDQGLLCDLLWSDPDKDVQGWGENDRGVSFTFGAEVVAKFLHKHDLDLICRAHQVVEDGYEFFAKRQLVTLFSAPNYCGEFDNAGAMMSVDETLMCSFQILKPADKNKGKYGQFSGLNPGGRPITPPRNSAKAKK", "test": "inhibition of human PP1-alpha enzyme activity – biochemical, fluorescence, OMFP substrate, triplicate, confirmation (AID 2358)", "conditions": "purified PP1alpha, at 6.7 µM, stronger effect = higher value"}
{"smiles": "O=c1[nH]c(CN2CC=C(c3ccccc3)CC2)nc2scc(-c3cccs3)c12", "inhibition": "19.9% (active)"}
{"smiles": "O=C(O)c1ccccc1NC(=O)C1C2CCC(O2)C1C(=O)O", "note": "(stereo not drawn)", "inhibition": "13.2% (inactive)"}
{"smiles": "CCOP(=O)(OCC)C(O)c1ccc(OC)cc1OC", "note": "(stereo not drawn)", "inhibition": "-5.49% (inactive)"}
